Screening data as filed in PubChem.
In the library only some 1.4% were active in any assay of this set; here they are far more common.
MazF activator: MazEF (E. coli) toxin RNase activation. 350,000 tested, 0.32% active. AID 504720. activation, % at 20 µM. FAM/BHQ RNA-DNA oligo cleavage fluorescence, 5 h. P0AE70; in the data active means activation above about 50%
Target sequence (P0AE70 whole entry, looked up): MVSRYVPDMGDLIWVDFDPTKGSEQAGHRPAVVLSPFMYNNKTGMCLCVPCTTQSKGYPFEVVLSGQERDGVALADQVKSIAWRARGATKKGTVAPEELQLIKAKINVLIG
VHR inh abs: blocks human VHR1 dual specificity phosphatase | P51452 | recombinant VHR phosphatase, pNPP absorbance | inhibition, % at 13.3 µM | 290,000 tested, 0.52% active | AID 1654; in the data active means inhibition above about 50%
Target sequence (P51452 whole entry, looked up): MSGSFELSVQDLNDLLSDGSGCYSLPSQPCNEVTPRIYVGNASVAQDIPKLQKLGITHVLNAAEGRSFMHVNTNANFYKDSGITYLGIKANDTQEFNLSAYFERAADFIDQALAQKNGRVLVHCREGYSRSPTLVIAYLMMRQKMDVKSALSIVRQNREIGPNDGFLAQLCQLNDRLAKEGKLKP
BJeLR viability: BJeLR cell viability loss. 300,000 tested, 0.17% active. BJeLR (HRASV12) viability, CellTiter-Glo ATP luminescence, 48 h. inhibition, % (no concentration beside the values); in the data active means inhibition above about 50%
CCHFV vOTU inh: blocks the CCHF virus ovarian tumor domain protease. CCHFV vOTU protease, Pep-AMC fluorescence. 370,000 tested, 0.55% active. inhibition, % at 11.5 µM. AID 651958; in the data active means inhibition above about 30%; further: 0% = vehicle wells with enzyme and 100% = no enzyme wells
3CLpro inhibitor: SARS-CoV 3CLpro protease inhibition; recombinant SARS-CoV 3CLpro, quenched FRET peptide cleavage; inhibition, % at 6 µM; 290,000 tested, 0.14% active; AID 1706; in the data active means inhibition above about 12%
The depositor's hits bear a star; · = not tested or not shown; + = active, no number.

SMILES	MazF activator	VHR inh abs	BJeLR viability	CCHFV vOTU inh	3CLpro inhibitor
CC(Oc1ccc2c3c(c(=O)oc2c1)CCCC3)C(=O)NCCCn1ccnc1 (stereo not drawn)	11.8	57.9*	-3.4	1.4	-2.1
COc1cc(CN2CCCC(C(=O)Nc3ccccc3Oc3cccnc3)C2)ccc1F (stereo not drawn)	2.2	12.8	4.3	11.1	-9.5
CC(C)CCNc1nc(-c2ccco2)c2c(c1C#N)CCCC2	-9.4	59.0*	8.0	-2.1	-1.3
COc1ccc(CCNC(=O)c2ccc(-c3ccc([N+](=O)[O-])cc3)o2)cc1OC	59.3*	27.7	-3.7	0.5	0.7
O=[N+]([O-])c1ccc(Cl)c(-c2ccc(/C=N/c3c(-c4ccco4)nc4ccccn34)o2)c1	95.4*	26.9	7.1	8.0	1.2
CCc1ccc(C=NN2CCN(Cc3ccc(C)cc3C)CC2)cc1	·	·	·	2.6	·
COc1ccc(C(=O)N/C(=C/c2cccs2)C(=O)NCCCn2ccnc2)cc1OC	-1.9	52.7*	3.7	0.8	-1.1
COc1cccc(N2CCN(C(=O)CCn3nnc4ccccc43)CC2)c1	·	·	·	4.6	·
CCCCn1c(NC(=O)c2ccccc2Cl)c(C#N)c2nc3ccccc3nc21	6.3	34.2	5.8	8.6	3.5
COc1ccc(S[C@]2(C(=O)NCCc3ccccc3)CC(=O)N[C@@H]2c2ccc(OC)cc2)cc1	·	·	·	13.7	·
CN(C(=O)c1ccc(NC(=O)Cc2cccc(NC(=O)C3CCN(C(=O)C4CCCC4)CC3)c2)cc1)C1CCCC1	-2.2	·	·	2.1	·
Cn1c(Cc2cccs2)nnc1SCc1nc2ccccc2[nH]1	5.1	53.4*	0.7	-5.3	-1.7
O=C(CCC1CCN(Cc2ccc(Cl)cc2)CC1)NC1CC1	7.7	69.7	5.4	-6.3	-9.7
CCCn1nnc(NC(=O)COc2ccc(Cl)cc2)n1	3.8	-3.4	-7.2	8.6	-2.0
O=C(c1ccc(Cn2c(=O)[nH]c3ccccc3c2=O)cc1)N1CCN(c2ccc(Cl)cc2)CC1	-11.0	28.6	-2.8	4.9	-1.1
O=c1[nH]c(=O)n(Cc2ccccc2Cl)c(O)c1C=Nc1ccc(F)cc1	53.0*	6.2	2.3	2.2	1.8
CC(=O)CSc1nc2cc3c(cc2cc1C#N)OCCO3	79.5*	3.9	21.0	-3.0	0.8
CC(=O)NC1CCCCN(C(C)C)C1=O (stereo not drawn)	·	·	·	-7.2	·
CN1CCCN(S(=O)(=O)c2ccc3c(c2)CCC(=O)N3)CC1	·	·	·	-2.6	·
CCS(=O)(=O)N1Cc2ccccc2CC1C(=O)N1CCN(c2ccccc2)CC1 (stereo not drawn)	-2.4	51.5*	-2.5	11.0	3.0
CC(=O)c1c2c3c(cccc3n(C)c1=O)C(=O)c1ccccc1-2	19.2	53.9*	-4.0	·	-1.8
Cc1cccc(C2=NN(c3ccc(Br)cc3)[C@@H](C(=O)N3CCOC3=O)[C@@H]2c2ccc(Cl)cc2)c1	128.9*	·	·	·	·
CC(=O)Oc1ccc(/C=N/NS(=O)(=O)c2ccc(C)cc2)c(OC(C)=O)c1	18.2	53.9*	1.0	1.8	-2.1
O=[N+]([O-])c1c(Nc2ccc(O)cc2)cc(Cl)c2nonc12	7.7	-2.2	52.1*	8.7	4.5
CC(O)(c1cccc(F)c1)c1nc(-c2cccc(C(F)(F)F)c2)cs1 (stereo not drawn)	·	·	·	21.2	·
SMILES	MazF activator	VHR inh abs	BJeLR viability	CCHFV vOTU inh	3CLpro inhibitor
O=C(N/N=C/c1cccc([N+](=O)[O-])c1O)c1cccs1	-2.9	56.2*	-3.0	3.9	4.5
CCOC(=O)[C@@]12CCCC3=C1N(CCC3)C(=O)[C@H]2CC(=O)N1CCCCC1	·	·	·	-8.0	·
Cc1ccc(CSc2nnc(-c3ccccc3)n2Cc2ccco2)cc1	·	·	·	4.9	·
Cc1cccc(Nc2ccc(C(=O)O)cc2[N+](=O)[O-])c1C	-4.4	52.6*	6.7	-2.3	8.8
CCn1c(=N)c(S(=O)(=O)c2ccc(C)cc2)cc2c(=O)n3ccccc3nc21	·	52.5*	-0.1	-10.3	3.7
CC(C)(C)c1ccc(C(=O)C2CCCN(C(=O)C3CCOCC3)C2)cc1 (stereo not drawn)	72.7*	-26.8	-9.4	-5.3	-3.7
CCCNC(=O)Cn1c(=O)n(CC(=O)N2CCCCC2)c(=O)c2sccc21	4.0	55.5*	7.5	8.2	1.0
O=C1c2ccccc2CCc2ccccc21	-3.9	·	·	10.2	·
CC(C)CNC(=O)C1CSCCS(=O)(=O)N1Cc1ccc(F)cc1 (stereo not drawn)	·	·	·	-0.4	·
Oc1ccc2ccccc2c1-c1sc(Nc2ccccc2)n[n+]1-c1ccc(F)cc1	+	1.1	14.7	10.7	6.2
CN(C)C(=O)CSc1nc(-c2ccccc2)c(-c2ccccc2)o1	-5.7	50.7*	-5.4	10.2	4.2
C=CCN1[C@H](C#N)[C@@H](c2ccc(Br)cc2)[C@H]1CO	·	·	·	-8.2	·
O=C(NO)c1cc(OCC(F)(F)F)ccc1OCC(F)(F)F	2.6	22.8	2.0	11.6	-2.9
Cc1ccc(-c2nc3ccc(C)cn3c2Cc2ccccc2C(F)(F)F)cc1	·	·	·	13.1	·
CC(=O)Nc1ccc2c(c1)C(=O)N(C)[C@H]1CC[C@H](CC(=O)NCc3ccc(F)cc3)O[C@@H]1CO2	·	·	·	6.2	·
Cc1ccc(N(Cc2cc3cc(C)ccc3[nH]c2=O)C(=O)c2cccs2)cc1	88.8*	-0.2	-6.8	5.7	-0.9
COCCNc1nc2ccccc2n2cnnc12	7.5	9.5	-2.0	-2.3	1.2
Cn1c(=O)c2sccc2n2c(CCCC(=O)NCc3cccnc3)nnc12	7.5	-12.2	2.9	-2.6	0.2
COC(=O)[C@@]12C[C@@H](CC(=O)NCc3ccccc3)C(=O)N(Cc3ccco3)C1=CCC(C)(C)C2	·	·	·	8.3	·
C=CCn1c(O)c(C=Nc2ccc(N(CC)CC)cc2)c(=O)[nH]c1=O	-15.4	2.4	6.0	40.3*	-2.2
CNc1ccccc1C(C)(C)c1cn(-c2ccc([N+](=O)[O-])cc2)nn1	5.4	52.9*	-4.1	-10.3	-2.3
Nc1ccc(S(=O)(=O)c2cc(O)c3ccccc3c2O)cc1	-2.6	·	·	70.6*	·
CCN1/C(=C2\OC(=S)N(C)C2=O)C=Cc2ccccc21	655.7*	-4.6	3.9	-10.9	-1.4
Cn1c(O)c(/C=C/C=Nc2ccccc2)c(=O)n(C)c1=S	-447.9	53.8*	5.1	7.0	0.4
Oc1ccc2[nH]cc(-c3cccs3)c2c1-c1ccccc1	·	·	·	3.4	·
O=[N+]([O-])c1ccc(-c2ccc(/C=N/c3c(-c4ccco4)nc4ccccn34)o2)c(Cl)c1	·	-7.3	0.3	·	3.5
CN1c2ccc(C#CC3CC3)cc2[C@@H]2[C@@H](CCN2C(=O)C2CCOCC2)[C@H]1CO	·	·	·	-1.8	·
CC1(C(=O)Nc2nnc(C(C)(C)C)s2)Cc2ccccc2C(=O)O1 (stereo not drawn)	6.3	52.7*	0.7	8.8	2.1
